The text below walks through data of PubChem BioAssay.

The assay in a line: JC-1 mitochondrial potential readout, lung cancer cells – cell-based, A549, JC-1 fluorescence, basal, 24 h, 100 nL, profiling panel (AID 1138).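 Also: A549 lung adenocarcinoma cells under basal conditions with no added stimulus; test concentration not given here.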 The settings on record: higher = more signal.
As for `CC(C)NC(=O)[C@@H]1c2ccccc2C(=O)N(Cc2cc(C(F)(F)F)cc(C(F)(F)F)c2)[C@H]1c1ccc(CO)cc1`, the z-score was 1.98.
As for `O=C(CS)NCCCCCNC(=O)[C@@H]1C[C@@H]2C(=O)N3CCC[C@H]3C(=O)N2[C@@H]1c1ccc(O)cc1`, the figure is 0.605.
As for `CCCCC=C[C@@H](NC(=O)CCc1ccccc1)c1ccccc1`, the figure is -2.3.
With `COCCOC(=O)N1C(=O)[C@@]2(c3cc(C#Cc4ccc(OC)cc4)ccc31)[C@H](C(=O)N1CCc3cc(OC)c(OC)cc3C1)[C@H]1C(=O)O[C@H](c3ccccc3)[C@H](c3ccccc3)N1[C@@H]2c1ccc(OCCO)cc1` the figure was -1.79.
Take `OCc1ccc(-c2cc[n+](Cc3cccc(OC(F)(F)F)c3)cc2)cc1`: the z-score was -0.884.
`O=C(Nc1cc(Br)ccc1C(=O)NCc1cccc(O)c1)c1ccccc1` returned a z-score of 0.252.
As for `COC(=O)c1ccc(OC)c(/C=C\CC(CCc2ccccc2)OC(C)=O)c1` (stereo not drawn), the figure is 0.293; as for `O=C1C[C@@](C(=O)O)(c2ccc([N+](=O)[O-])cc2)[C@@H](c2ccc(CO)cc2)N1CC12CC3CC(CC(C3)C1)C2`, 2.19.
In the case of `CO[C@H]1O[C@H](CO)[C@@H](OC(=O)Nc2cccc(F)c2)[C@H](OC(=O)Nc2ccc3c(c2)OCO3)[C@H]1OC(=O)Nc1ccc2c(c1)OCO2`, the z-score is -0.358.
With `COc1ccc([Si](C)(C)[C@H]2[C@H](CCO)O[C@@]3(C(=O)N(Cc4cccc(N5CCOC5=O)c4)c4ccccc43)[C@@H]2C)cc1` the figure was 0.00631; with `COC(=O)C(CC#Cc1ccc2c(c1)[C@]1(C(=O)N2)[C@H](c2ccccc2OCCO)N2[C@H](c3ccccc3)[C@H](c3ccccc3)OC(=O)[C@H]2[C@@H]1C(=O)Nc1nc2ccccc2s1)C(=O)OC`, -2.12.
In the case of `CCOC(=O)C[C@H]1[C@H](OC(=O)Cc2ccc3c(c2)OCO3)[C@@H](NC(=O)c2ccccc2)c2cc(OCCCO)ccc2N1C(=O)c1ccc2ccccc2n1`, the z-score came to 0.925.
`Cc1ccc(S[C@]2(C(=O)NCc3ccccc3)CC(=O)N(C3Cc4ccccc4C3)[C@@H]2c2ccc(CO)cc2I)cc1` returned a z-score of 1.24.
For the compound `CC(C)C(CO)N1C(=O)[C@@H]2[C@H]3C(=O)OCC=C[C@H]3OC23C=CCN(CCN2CCOCC2)C(=O)[C@@H]13` (stereo partly drawn), the z-score is -0.0537.
Take `C=CCOC(=O)[C@@H]1[C@H]2C(=O)O[C@H](c3ccccc3)[C@H](c3ccccc3)N2[C@H](c2ccc(OCCOC(=O)[C@H]3C[C@H]4C(=O)N[C@@H](Cc5ccccc5)C(=O)N4[C@H]3c3cccc(OCCO)c3)cc2)[C@@]12C(=O)Nc1ccc(I)cc12`: the z-score was -1.37.
`CCOC(=O)C[C@H]1[C@H](OC(=O)c2ccccc2-c2ccccc2)[C@@H](NC(=O)c2ccccc2)c2cc(OCCCO)ccc2N1C(=O)Cc1ccc(OC)cc1`: the z-score is 0.322.
For `NCCCCCCNC(=O)[C@H]1C[C@H]2C(=O)N3CCC[C@H]3C(=O)N2[C@H]1c1ccc(O)cc1`, the z-score is -0.712.
In the case of `COC(=O)[C@@]1(Cc2ccc(F)cc2)[C@H]2c3cc(C(=O)N4CCCC4)n(Cc4ccccc4)c3C[C@H]2CN1C(=O)c1ccccc1`, the z-score was -1.23.
Consider `COC(=O)[C@@]1(Cc2ccccc2)[C@H]2c3cc(C(=O)N(C)C)n(Cc4ccccn4)c3C[C@H]2CN1C(=O)c1ccccc1`, for which the z-score is -0.128.
`O=C1c2ccccc2[C@](Cc2ccccc2I)(C(=O)NCC(F)(F)F)[C@H](c2ccc(CO)cc2)N1Cc1ccccc1` gave a z-score of 0.71.
Take `O=C1NC(=O)C2C1C=CC(C(O)c1ccc3c(c1)OCO3)N2Nc1ccc(Cl)cc1Cl` (stereo not drawn): the z-score amounted to 0.512.
Turning to `COCCOC(=O)N1C(=O)[C@@]2(c3cc(C#CCCO)ccc31)[C@H](c1ccc(OCCO)cc1)N1[C@H](c3ccccc3)[C@H](c3ccccc3)OC(=O)[C@H]1[C@@H]2C(=O)N1CCc2cc(OC)c(OC)cc2C1`, the z-score is -0.633.
`CC(C)c1ccc(NN2C(C(O)c3cccs3)C=CC3C(=O)N(c4ccccc4)C(=O)C32)cc1` (stereo not drawn): the z-score is -1.13.
In turn, `C#CCNS(=O)(=O)N(C)C` displayed a z-score of 0.497.
As to `C=CC[C@]1(C(=O)N(C)C)N=C(c2ccc(OCCCO)cc2)O[C@H]1c1ccccc1`, the z-score was -0.259.
Take `C[C@@H]1ON(c2ccccc2)[C@H](c2ccccc2)[C@H]1C(=O)N1C(=O)OC[C@H]1Cc1ccccc1`: the z-score stood at 2.24.
As to `COc1ccc([Si](C)(C)[C@H]2[C@H](CC(=O)N3CCC[C@H]3CO)O[C@@]3(C(=O)N(Cc4ccc(N5C(=O)c6cccc7cccc5c67)cc4)c4ccccc43)[C@@H]2C)cc1`, the z-score amounted to 0.285.
On to `COCC1=C([C@H](O)CCc2ccccc2)[C@H](CO)[C@@H]2C(=O)N(C)C(=O)[C@@H]2C1`, for which the z-score worked out at 0.982.
